According to PubChem BioAssay (NCATS):
Records with an inconclusive call do not appear. Values without a mark were called inactive. The call rests on the fitted dose curve; in most records, active means well fitted cell-killing curve with a large enough effect; inconclusive means small, poorly fitted or top-dose-only effect, or effect the other way; inactive means flat fitted curve, though single readings scatter.

system: Tov-21-G; assay: Primary qHTS to identify gynecologic anti-cancer compounds using libraries of approved drugs and bioactive compounds (AID 1345084); conditions: Gynecologic cancer cell panel viability, ATPlite luminescence, 48 h; series mostly up to 57.5 µM; activity change, negative = cytotoxicity: at the top concentration; further: nearly all actives have a fitted effect of over 55% in size
Method in brief: (§1)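 ATP-based viability (ATPlite), 1,000 cells/well, 16 h pre-incubation, 48 h compound at 37 C, 5% CO2, 15 min RT before read.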
On the % scale 0 is the no-effect control and ±100 the full control effect.

SMILES | activity change, negative = cytotoxicity
CNC12CC3C[C@@](C)(C1)C[C@](C)(C3)C2 | -17.5%
COc1cccc2cc3c(c(O[C@@H]4O[C@H](CO[C@@H]5O[C@H](CO)[C@@H](O)[C@H](O)[C@H]5O)[C@@H](O)[C@H](O)[C@H]4O)c12)C(C)OC3=O (stereo partly specified) | 2.08% [at 25.3 µM]
C/C(=C\CC[C@@H](C)[C@H]1CC(O)[C@@]2(C)C3CC[C@H]4C(C)(C)[C@@H](OC5OCC(O)C(O)C5OC5OC(CO)C(O)C(O)C5O)CC[C@@]45C[C@@]35CC(O)[C@]12C)C(=O)O (stereo partly specified) | -1.04% [at 25.3 µM]
Cc1ccc(NC(=O)C(=O)NC2CC(C)(C)NC(C)(C)C2)cc1 | 5.31%
C=CC(C)(C)C12C=C(OC)C(=O)N3C(C(C)C)C(=O)NC31N(OC)c1ccccc12 (stereo unspecified) | 6.97% [at 25.3 µM]
O=S(=O)(NC1CCC(c2cc(F)ccc2F)(S(=O)(=O)c2ccc(Cl)cc2)CC1)C(F)(F)F (stereo unspecified) | 0.564%
CC(C)=CCC[C@](C)(O[C@@H]1O[C@H](CO)[C@@H](O)[C@H](O)[C@H]1O)[C@H]1CC[C@]2(C)[C@@H]1[C@H](O)CC1[C@@]3(C)CC[C@H](O)C(C)(C)C3[C@@H](O[C@@H]3O[C@H](CO)[C@@H](O)[C@H](O)[C@H]3O[C@@H]3OC[C@@H](O)[C@H](O)[C@H]3O)C[C@]12C (stereo partly specified) | -2.34% [at 11.6 µM]
CC(=O)OC1CC2(C)C3=CCC4(C)C5C(O)C(O)C(C(C)C)C5(C)CCC4(C)C3CCC2C(C)(C)C1OC1OC(CO)C(O)C(O)C1O (stereo unspecified) | -1.45% [at 25.3 µM]
CC1(C)CCCC2(C)C1CC(=O)C13CC(CCC12)C(O)(CO)C3 (stereo unspecified) | -6.1% [at 38.5 µM]
CC1=CC(=O)C2(OC3OC(C)C(O)C(OC(=O)/C=C/c4ccccc4)C3O)C=COC(OC3OC(CO)C(O)C(O)C3O)C12 (stereo unspecified) | 8.45% [at 25.3 µM]
C=C(CO)C12OC1C1(C)C(=CC2=O)C(O)C(O)CC1C (stereo unspecified) | -0.074%
O=C(CCc1ccccc1)N1CCC(O)(Cn2cnc3cc(Cl)ccc3c2=O)CC1 | 10.2%
C=CC(C)(O)CC[C@H]1C(=C)CCC2[C@](C)(C(=O)O)CCC[C@@]21C (stereo partly specified) | 13.5% [at 38.5 µM]
C=C1[C@H](OC(C)=O)[C@H]2[C@@H](OC(C)=O)[C@](C)(OC(C)=O)C[C@]2(OC(C)=O)C(=O)[C@H](C)/C=C/C(C)(C)C(=O)[C@H](OC(=O)C(C)CC)[C@H]1OC(C)=O (stereo partly specified) | 2.03% [at 25.3 µM]
C=C(C(=O)O)C1CCC2(C)CCC(O)C(C)(O)C2C1 (stereo unspecified) | 4.89%
C[C@@H]1O[C@@H](OC[C@H]2O[C@@H](OC(CCCCc3ccc(O)cc3)CCc3ccc(O)cc3)[C@H](O)[C@@H](O)[C@@H]2O)[C@H](O)[C@H](O)[C@H]1O (stereo partly specified) | 8.17% [at 25.3 µM]
COC(=O)c1ccc(OC(CO)C(O)c2ccc(O)c(OC)c2)c(OC)c1 (stereo unspecified) | -16.3% [at 38.5 µM]
C/C1=C\C[C@]2(C)C(=O)C(O)=C([C@H](C)CO)[C@H]2C/C=C(\C)[C@@H](O)CC/C(C)=C/CC1 | 5.45% [at 38.5 µM]
C=C(C)C1CCC2(C(=O)O)CCC3(C(=O)O)C(CCC4C5(C)CCC(O)C(C)(C(=O)O)C5CCC43C)C12 (stereo unspecified) | -3.06% [at 25.3 µM]
O=C(Nc1ccccc1-c1cn2c(CN3CCNCC3)csc2n1)c1ccc2ccccc2n1 | 0.867%
COc1c2c(c(CO)c3c1C(=O)OC3)OC1(C)CCC3(O)C(C)(C)OC(=O)CCC3(C)C1C2 (stereo unspecified) | 3.83% [at 25.3 µM]
CC(C)C(N)C(=O)OCCOCn1cnc2c(=O)[nH]c(N)nc21 (stereo unspecified) | 0.179%
O=C(Nc1ccc(S(=O)(=O)Nc2nccs2)cc1)C(c1ccccc1)c1ccccc1 | -0.571%
CN=C(N)NCCCCC/C=C(/C)CC(C)C1OC(=O)C(C)C(O)/C=C/C(C)C(O)CC(O)C(C)C(O)CCC(C)C(O)CC2(O)OC(CC(OC(=O)CC(=O)O)CC(O)CC(O)C(C)C(O)/C(C)=C/CCC1C)CC(O)C2O (stereo unspecified) | 3.06% [at 11.6 µM]
CCOCCn1nc(CC)c2nc(N3CCC(C(=O)O)CC3)nc(Nc3cc(C)ccn3)c21 | -0.997%
CC1OC(OC2C(CO)OC(OCC3OC(OC(=O)C45CCC(C)(C)CC4C4=CCC6C7(C)CCC(OC8OC(CO)C(O)C(OC9OC(CO)C(O)C(O)C9O)C8O)C(C)(C)C7CCC6(C)C4(C)CC5)C(O)C(O)C3O)C(O)C2O)C(O)C(O)C1OC1OC(CO)C(O)C(O)C1O (stereo unspecified) | 3.67% [at 6.55 µM]
O=c1[nH]ccc2cc(OC3CCNCC3)ccc12 | -7.28%

system: Tov112D; assay: as above; conditions: Gynecologic cancer cell panel viability, ATPlite luminescence, 48 h; series mostly up to 57.5 µM; activity change, negative = cytotoxicity: at the top concentration
Method in brief: as §1

SMILES | activity change, negative = cytotoxicity
CC(=O)C12OC(C)(C)OC1CC1C3CCC4=CC(=O)C=CC4(C)C3(F)C(O)CC12C (stereo unspecified) | 4.2%
COC(=O)C1=CO[C@@H](O[C@@H]2O[C@H](CO[C@@H]3O[C@H](COC(=O)/C=C/c4cc(OC)c(O)c(OC)c4)[C@@H](O)[C@H](O)[C@H]3O)[C@@H](O)[C@H](O)[C@H]2O)[C@@H]2C(CO)=CC[C@H]12 | 22.8% [at 25.3 µM]
CC1=C2C3OC(=O)C(C)C3(O)CCC2(C)CCC1O (stereo unspecified) | 2.18%
COc1ccccc1Oc1ccc(N(Cc2cccnc2)S(=O)(=O)CC(F)(F)F)cc1 | 2.57%
O=C(/C=C/c1ccc(O)cc1)N[C@@H](Cc1ccc(O)cc1)C(=O)O | -0.375% [at 38.5 µM]
CC1=C(C)C(=O)OC(C(C)C2CCC3C4C5OC5C5(O)CC(OC6OC(CO)C(OC7OC(C)C(O)C(O)C7O)C(O)C6O)CC(O)C5(C)C4CCC23C)C1 (stereo unspecified) | 3.7% [at 25.3 µM]
C=C[C@H]1CN2CC[C@H]1C[C@@H]2C(O)c1ccnc2ccc(OC)cc12 (stereo partly specified) | -5.69% [at 38.5 µM]
C=C[C@H]1C(O[C@@H]2O[C@H](CO)[C@@H](O)[C@H](O)[C@H]2O)OC=C2C(=O)N3CCc4c([nH]c5ccccc45)C3CC21 (stereo partly specified) | 4.07% [at 25.3 µM]
O=C(O)/C=C/c1ccc(O)c(O[C@@H]2O[C@H](CO)[C@@H](O)[C@H](O)[C@H]2O)c1 | 0.883% [at 38.5 µM]
C=C(C(=O)O)C1CC(O)C2(C)CCCC(=C)C2C1 (stereo unspecified) | -0.658%
CC1CCC2(C(=O)O)CCC3(C)C(=CCC4C5(C)CCC(OC(=O)/C=C/c6ccccc6)C(C)(C)C5CCC43C)C2C1C (stereo unspecified) | -14.6% [at 25.3 µM]
C=C[C@H]1[C@H](O[C@@H]2O[C@H](CO)[C@@H](O)[C@H](O)[C@H]2O)OC=C(C(=O)OC)[C@H]1CC(=O)O | -3.97% [at 38.5 µM]
CNC12CC3C[C@@](C)(C1)C[C@](C)(C3)C2 | 7.12%
COc1cccc2cc3c(c(O[C@@H]4O[C@H](CO[C@@H]5O[C@H](CO)[C@@H](O)[C@H](O)[C@H]5O)[C@@H](O)[C@H](O)[C@H]4O)c12)C(C)OC3=O (stereo partly specified) | 9.53% [at 25.3 µM]
C/C(=C\CC[C@@H](C)[C@H]1CC(O)[C@@]2(C)C3CC[C@H]4C(C)(C)[C@@H](OC5OCC(O)C(O)C5OC5OC(CO)C(O)C(O)C5O)CC[C@@]45C[C@@]35CC(O)[C@]12C)C(=O)O (stereo partly specified) | -0.232% [at 25.3 µM]
Cc1ccc(NC(=O)C(=O)NC2CC(C)(C)NC(C)(C)C2)cc1 | -5.52%
C=CC(C)(C)C12C=C(OC)C(=O)N3C(C(C)C)C(=O)NC31N(OC)c1ccccc12 (stereo unspecified) | 4.52% [at 25.3 µM]
O=S(=O)(NC1CCC(c2cc(F)ccc2F)(S(=O)(=O)c2ccc(Cl)cc2)CC1)C(F)(F)F (stereo unspecified) | -8.11%
CC(C)=CCC[C@](C)(O[C@@H]1O[C@H](CO)[C@@H](O)[C@H](O)[C@H]1O)[C@H]1CC[C@]2(C)[C@@H]1[C@H](O)CC1[C@@]3(C)CC[C@H](O)C(C)(C)C3[C@@H](O[C@@H]3O[C@H](CO)[C@@H](O)[C@H](O)[C@H]3O[C@@H]3OC[C@@H](O)[C@H](O)[C@H]3O)C[C@]12C (stereo partly specified) | -2.93% [at 11.6 µM]
CC(=O)OC1CC2(C)C3=CCC4(C)C5C(O)C(O)C(C(C)C)C5(C)CCC4(C)C3CCC2C(C)(C)C1OC1OC(CO)C(O)C(O)C1O (stereo unspecified) | 1.21% [at 25.3 µM]

SMILES | activity change, negative = cytotoxicity
CC1(C)CCCC2(C)C1CC(=O)C13CC(CCC12)C(O)(CO)C3 (stereo unspecified) | 12.5% [at 38.5 µM]
CC1=CC(=O)C2(OC3OC(C)C(O)C(OC(=O)/C=C/c4ccccc4)C3O)C=COC(OC3OC(CO)C(O)C(O)C3O)C12 (stereo unspecified) | 10.4% [at 25.3 µM]
C=C(CO)C12OC1C1(C)C(=CC2=O)C(O)C(O)CC1C (stereo unspecified) | 6.17%
O=C(CCc1ccccc1)N1CCC(O)(Cn2cnc3cc(Cl)ccc3c2=O)CC1 | 2.46%
C=CC(C)(O)CC[C@H]1C(=C)CCC2[C@](C)(C(=O)O)CCC[C@@]21C (stereo partly specified) | 2.01% [at 38.5 µM]
C=C1[C@H](OC(C)=O)[C@H]2[C@@H](OC(C)=O)[C@](C)(OC(C)=O)C[C@]2(OC(C)=O)C(=O)[C@H](C)/C=C/C(C)(C)C(=O)[C@H](OC(=O)C(C)CC)[C@H]1OC(C)=O (stereo partly specified) | -1.03% [at 25.3 µM]
C=C(C(=O)O)C1CCC2(C)CCC(O)C(C)(O)C2C1 (stereo unspecified) | 3.59%
C[C@@H]1O[C@@H](OC[C@H]2O[C@@H](OC(CCCCc3ccc(O)cc3)CCc3ccc(O)cc3)[C@H](O)[C@@H](O)[C@@H]2O)[C@H](O)[C@H](O)[C@H]1O (stereo partly specified) | -2.07% [at 25.3 µM]
COC(=O)c1ccc(OC(CO)C(O)c2ccc(O)c(OC)c2)c(OC)c1 (stereo unspecified) | -3.07% [at 38.5 µM]
C/C1=C\C[C@]2(C)C(=O)C(O)=C([C@H](C)CO)[C@H]2C/C=C(\C)[C@@H](O)CC/C(C)=C/CC1 | 7.09% [at 38.5 µM]
C=C(C)C1CCC2(C(=O)O)CCC3(C(=O)O)C(CCC4C5(C)CCC(O)C(C)(C(=O)O)C5CCC43C)C12 (stereo unspecified) | 3.88% [at 25.3 µM]
O=C(Nc1ccccc1-c1cn2c(CN3CCNCC3)csc2n1)c1ccc2ccccc2n1 | 5.76%
COc1c2c(c(CO)c3c1C(=O)OC3)OC1(C)CCC3(O)C(C)(C)OC(=O)CCC3(C)C1C2 (stereo unspecified) | -0.962% [at 25.3 µM]
CC(C)C(N)C(=O)OCCOCn1cnc2c(=O)[nH]c(N)nc21 (stereo unspecified) | -0.453%
O=C(Nc1ccc(S(=O)(=O)Nc2nccs2)cc1)C(c1ccccc1)c1ccccc1 | 18.7%
CN=C(N)NCCCCC/C=C(/C)CC(C)C1OC(=O)C(C)C(O)/C=C/C(C)C(O)CC(O)C(C)C(O)CCC(C)C(O)CC2(O)OC(CC(OC(=O)CC(=O)O)CC(O)CC(O)C(C)C(O)/C(C)=C/CCC1C)CC(O)C2O (stereo unspecified) | -6.61% [at 11.6 µM]
CCOCCn1nc(CC)c2nc(N3CCC(C(=O)O)CC3)nc(Nc3cc(C)ccn3)c21 | -0.0131%
CC1OC(OC2C(CO)OC(OCC3OC(OC(=O)C45CCC(C)(C)CC4C4=CCC6C7(C)CCC(OC8OC(CO)C(O)C(OC9OC(CO)C(O)C(O)C9O)C8O)C(C)(C)C7CCC6(C)C4(C)CC5)C(O)C(O)C3O)C(O)C2O)C(O)C(O)C1OC1OC(CO)C(O)C(O)C1O (stereo unspecified) | -6.51% [at 6.55 µM]
O=c1[nH]ccc2cc(OC3CCNCC3)ccc12 | -0.832%
